Bioassay records: PubChem, NMMLSC
CIT2-GFP yeast = alters CIT2-GFP fluorescence in TOR pathway yeast screen; S. cerevisiae CIT2-GFP strain, flow cytometry, 3 h; 100 means same as DMSO wells; GFP response vs DMSO, % at 10 µM; hit rate 0.065% among 320,000; AID 2029;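 active = GFP response relative to DMSO above a set limit, near the screen mean plus 3 SD, cut at about 150% in these data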;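 note: ratio of well median GFP fluorescence to mean of DMSO wells on the plate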
LAP4-GFP MLPCN = modulators of TOR pathway LAP4-GFP in S. cerevisiae | S. cerevisiae LAP4-GFP multiplex, flow cytometry GFP, 3 h; median GFP as percent of DMSO wells | AID 2023 | GFP response vs DMSO, % at 10 µM | hit rate 0.34% among 320,000;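 active = GFP response vs DMSO above a set limit, about the screen mean plus 3 SD, cut at about 150% in these data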
MEP2-GFP yeast = yeast TOR pathway MEP2-GFP modulation; S. cerevisiae MEP2-GFP strain, flow cytometry GFP, 3 h; 100% = DMSO control level; GFP response vs DMSO, % at 10 µM; hit rate 0.51% among 330,000;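 active = GFP response versus DMSO above a set limit, roughly screen mean plus 3 SD, cut at about 180% in these data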;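 note: median GFP fluorescence of the barcode-gated MEP2-GFP cells per well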
AGP1 TOR yeast = alters AGP1-GFP fluorescence in TOR pathway yeast screen. S. cerevisiae AGP1-GFP multiplex flow cytometry, 3 h; GFP as percent of DMSO wells. GFP response vs DMSO, % at 10 µM. hit rate 0.02% among 320,000. AID 2066;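 active = GFP response relative to DMSO above a set limit, near screen average plus 3 SD, cut at about 150% in these data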;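 note: median GFP channel fluorescence of the gated AGP1 strain per well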
RPL19A-GFP yeast = modulators of TOR pathway RPL19A-GFP in S. cerevisiae; percent response vs DMSO, % at 10 µM; hit rate 0.3% among 330,000; S. cerevisiae RPL19A-GFP strain, flow cytometry, 3 h; hits give low values;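 active = percent response vs DMSO below 50%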;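 note: median channel GFP fluorescence of the barcoded RPL19A-GFP strain; ratio of sample median GFP to plate DMSO average so 100% = DMSO; lower means less RPL19A-GFP as with rapamycin TOR inhibition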
LAP4-GFP pick2 = second confirmation of modulators of TOR reporter LAP4-GFP in yeast; shares compounds with LAP4-GFP MLPCN; S. cerevisiae LAP4-GFP strain, flow cytometry GFP, 3 h; GFP response vs DMSO, % at 10 µM; hit rate 20% among 590;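 active = GFP signal as percent of the solvent control above about 150%, meaning raised reporter expression, limit read from the data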;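 note: ratio of well median GFP fluorescence to plate DMSO mean so 100% = DMSO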
MEP2 cherry2 = reconfirmed MEP2-GFP TOR pathway modulator in yeast. shares compounds with LAP4-GFP MLPCN. S. cerevisiae MEP2-GFP strain, flow cytometry GFP, 3 h. GFP response vs DMSO, % at 10 µM. hit rate 10% among 590;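 active = GFP signal above 150% of the solvent control wells, that is a rise of more than half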;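 note: median channel GFP fluorescence of all gated yeast cells per well; ratio of median GFP to plate DMSO average so 100% = DMSO level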
RPL19A-GFP pick2 = reconfirmed modulator of RPL19A-GFP TOR reporter in yeast | shares compounds with LAP4-GFP MLPCN | S. cerevisiae RPL19A-GFP strain, flow cytometry GFP, 3 h; hits give low values; 100% means same as DMSO wells | GFP response vs DMSO, % at 10 µM | hit rate 3% among 590 | AID 2623;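 active = under 65% GFP response relative to DMSO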;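 note: median GFP channel fluorescence per well over the all cells gate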
CIT2-GFP pick2 = yeast CIT2-GFP TOR reporter modulation, second cherry pick. S. cerevisiae CIT2-GFP strain, flow cytometry GFP, 3 h; DMSO control wells read 100%. shares compounds with LAP4-GFP MLPCN. hit rate 8% among 590. GFP response vs DMSO, % at 10 µM;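 active = GFP response vs DMSO above about 150%, limit read from the data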;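 note: median green fluorescence per well over all gated yeast cells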
AGP1-GFP pick2 = yeast AGP1-GFP TOR reporter modulation, second cherry pick | S. cerevisiae AGP1-GFP strain, flow cytometry GFP, 3 h | 590 tested, under 10 active | shares compounds with LAP4-GFP MLPCN | percent response vs DMSO, % at 10 µM;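 active = over 150 percent of DMSO response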;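 note: median GFP channel fluorescence over all cells without mother daughter split; sample median GFP divided by mean DMSO control so 100% equals DMSO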
s288c autofluor = compound is autofluorescent in yeast s288c cells; shares compounds with LAP4-GFP MLPCN; 610 tested, under 10 active; S. cerevisiae s288c, 520 nm autofluorescence, flow cytometry, 3 h; hits give high values; zero means same as solvent-only cells; AID 2757; fluorescence change (kMESF span) at 33 µM;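 active = fluorescence span over the dose series, or activity score, above about 33, limit read from the data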
Numbers without * were called inactive; nt = no result given. The list is not random: actives were taken first. Their share in the collection is about 0.93%.

SMILES | CIT2-GFP yeast | LAP4-GFP MLPCN | MEP2-GFP yeast | AGP1 TOR yeast | RPL19A-GFP yeast | LAP4-GFP pick2 | MEP2 cherry2 | RPL19A-GFP pick2 | CIT2-GFP pick2 | AGP1-GFP pick2 | s288c autofluor
COC(=O)c1cc2c(=O)c3ccccc3oc2nc1C | 94 | 91 | 100 | 87 | 94 | nt | nt | nt | nt | nt | nt
Cn1ncc(Cl)c1C(=O)Nc1ccc(CN2CCCCC2)cc1 | 104 | 86 | 94 | 98 | 103 | nt | nt | nt | nt | nt | nt
CC(C)(C)OC(=O)CC12CCCCC1NC(=O)O2 (stereo not drawn) | 85 | 123 | 88 | 81 | 92 | nt | nt | nt | nt | nt | nt
CN(Cc1ccc(C(C)(C)C)cc1)C(=O)c1ccc2c(=O)n3c(nc2c1)CCC3 | 103 | 103 | 102 | 106 | 98 | nt | nt | nt | nt | nt | nt
CCOc1cc(/C=C(/NC(C)=O)C(=O)O)cc(Cl)c1OCc1ccc(Br)cc1 | 98 | 106 | 99 | 101 | 99 | nt | nt | nt | nt | nt | nt
Cc1onc(-c2c(F)cccc2Cl)c1C(=O)ONC(=O)c1ccco1 | nt | nt | 102 | nt | 101 | nt | nt | nt | nt | nt | nt
CCN1CCN(Cc2c(O)ccc3c2O/C(=C\C=C\c2ccccc2)C3=O)CC1 | 61 | 153* | 108 | 68 | 84 | 104 | 103 | 100 | 113 | 100 | nt
O=Nc1c(-c2cccc([N+](=O)[O-])c2)nc2ncccn12 | 61 | 138 | 91 | 65 | 63 | 139 | 148 | 67 | 107 | 82 | nt
CCCCc1ccc(NC(=O)CC(C)=O)cc1 | 103 | 110 | 110 | 103 | 107 | 143 | 175* | 107 | 152* | 101 | 0
O=C(NCCN1CCCC1)c1ccc(Cn2c(=S)[nH]c3cc4c(cc3c2=O)OCO4)cc1 | 87 | 153* | 104 | 111 | 83 | 101 | 94 | 99 | 106 | 97 | nt
CC1=NN(c2ccccc2)C(=O)/C1=C/c1c(C)[nH]n(-c2ccc(C)cc2)c1=O | 88 | 98 | 92 | 90 | 92 | 97 | 103 | 106 | 100 | 102 | nt
CC(SCc1nc2sc3c(c2c(=O)[nH]1)CCCC3)C(=O)Nc1ccccn1 (stereo not drawn) | 97 | 105 | 100 | 106 | 98 | nt | nt | nt | nt | nt | nt
COc1ccc(N2C(=O)C(Cl)=C(NCc3ccccc3)C2=O)cc1 | 80 | 116 | 98 | 103 | 99 | nt | nt | nt | nt | nt | -0.1
N/C(Cc1ccc(Cl)c(Cl)c1)=N\OC(=O)c1cccs1 | 111 | 219* | 115 | 63 | 86 | nt | nt | nt | nt | nt | 1
COc1ccc(OCC(=O)Nc2c3c(nn2C(C)(C)C)CSC3)cc1 | 98 | 98 | 102 | 94 | 111 | nt | nt | nt | nt | nt | nt
COc1ccc(/C(C)=N/Nc2ccccc2Cl)c(O)c1 | 97 | 94 | 146 | 46 | 63 | 98 | 108 | 107 | 109 | 97 | nt
CC(C)[C@]1(c2ccc(Cl)cc2)ON(c2ccccc2C(F)(F)F)C1=O | 106 | 107 | 99 | 100 | 96 | 102 | 94 | 101 | 106 | 100 | -0.1
O=C(Nc1nnc(SCC(=O)N2CCOCC2)s1)C1CC(=O)N(c2ccccc2)C1 (stereo not drawn) | 92 | 97 | 104 | 101 | 98 | nt | nt | nt | nt | nt | nt
CSc1cccc(N2CC(C(=O)N(Cc3nnc(-c4ccccc4Cl)o3)C3CC3)CC2=O)c1 (stereo not drawn) | 97 | 95 | 106 | 90 | 104 | nt | nt | nt | nt | nt | nt
COc1ccc(-c2cc3nc4n(c(=O)c3s2)CCC4)cc1 | 68 | 110 | 111 | 65 | 65 | 95 | 103 | 64* | 85 | 69 | 0.5
CCCCS/C(N)=N/N=C/c1ccccc1O | 96 | 98 | 94 | 92 | 94 | nt | nt | nt | nt | nt | nt
Cc1ccc([N+](=O)[O-])cc1S(=O)(=O)Nc1ccc(C(=O)N2CCN(C(=O)c3ccco3)CC2)cc1 | 101 | 98 | 96 | 100 | 100 | nt | nt | nt | nt | nt | nt
COc1ccc(C(CNC(=O)C(C)Oc2ccc(Br)cc2)N2CCCC2)cc1 (stereo not drawn) | 105 | 106 | 100 | 107 | 97 | nt | nt | nt | nt | nt | nt
CC(=O)c1cc2c(cc1NS(=O)(=O)c1ccccc1C)OCO2 | 97 | 92 | 101 | 92 | 99 | nt | nt | nt | nt | nt | nt
Cc1cc2ccccn2c1C(=O)c1ccc([N+](=O)[O-])o1 | 121 | 218* | 101 | 97 | 84 | nt | nt | nt | nt | nt | 18
SMILES | CIT2-GFP yeast | LAP4-GFP MLPCN | MEP2-GFP yeast | AGP1 TOR yeast | RPL19A-GFP yeast | LAP4-GFP pick2 | MEP2 cherry2 | RPL19A-GFP pick2 | CIT2-GFP pick2 | AGP1-GFP pick2 | s288c autofluor
Cc1ccc(S(=O)(=O)n2cnc(C)c2)cc1 | 103 | 106 | 103 | 101 | 100 | nt | nt | nt | nt | nt | nt
Cc1ccc(/C=c2\sc3nc(-c4cccs4)nn3c2=O)o1 | 125 | 174* | 149 | 104 | 103 | nt | nt | nt | nt | nt | 1.4
CCOC(=O)C(C(=O)OCC)c1cc(Br)c2noc3c2c1C(=O)c1ccccc1-3 | 89 | 143 | 111 | 86 | 93 | nt | nt | nt | nt | nt | nt
Cn1c(=O)c2c(nc3n2CC(COc2ccccc2)O3)n(C)c1=O (stereo not drawn) | 106 | 104 | 110 | 105 | 107 | nt | nt | nt | nt | nt | nt
CCOC(=O)C1CCN(C(=O)c2cc(COc3ccc(OC)c4ccccc34)on2)CC1 | 97 | 98 | 101 | 95 | 97 | nt | nt | nt | nt | nt | nt
O=C(Nn1c(-c2ccncc2)nc2ccccc2c1=O)c1ccc([N+](=O)[O-])cc1Cl | 98 | 105 | 104 | 107 | 98 | nt | nt | nt | nt | nt | nt
CC(OC(=O)c1ccco1)C(=O)Nc1nc(-c2ccccc2)cs1 (stereo not drawn) | 64 | 177* | 94 | 101 | 78 | 120 | 94 | 98 | 103 | 99 | 0
CCN1CCN(C(=O)C2=CC(c3ccc(OC)cc3)=NS(=O)(=O)N2C)CC1 | 91 | 167* | 127 | 109 | 83 | 101 | 103 | 98 | 102 | 101 | nt
COc1ccccc1-c1nnc(SCC(=O)N2CCOCC2)n1-c1ccccc1 | 103 | 98 | 100 | 99 | 95 | nt | nt | nt | nt | nt | nt
